Reference: PubChem BioAssay AID1159580 (chemical genetic matrix, 2015)
Screen size: about 5,500 compounds; about 2,000 (36%) were called active. Not shown: some 18% with an inconclusive outcome. No stated cut-off is given here; in the data, active means normalized growth mostly below about 0.91 (no sharp cut-off); inconclusive means no clear call, values can overlap the other calls; inactive means mostly above about 0.92. This is one part of the list.

Experiment: chemical genetic growth profiling, strain panel (AID 1159580);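 further: tested at 20 µM; growth read once vehicle control cultures reached saturation at 30 °C; 1 = growth at the plate median or of vehicle wells; lower values mean less growth of the strain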
Details: S. cerevisiae deletion strains, growth OD
[1] = locus YAL013W, strain DEP1, active compounds read low
[2] = locus YMR263W, strain SAP30, active compounds read low
[3] = locus YPL055C, strain LGE1, active compounds read low
[4] = locus YPL241C, strain CIN2, active compounds read low
[5] = locus YDL101C, strain DUN1, active compounds read low
[6] = locus YHR030C, strain SLT2, active compounds read low

Measured: normalized growth

CC[C@H]1CN2CCc3cc(OC)c(OC)cc3[C@@H]2C[C@@H]1C[C@H]1NCCc2cc(OC)c(OC)cc21
inactive: [1] 1.01 | locus YAL040C, strain CLN3, active compounds read low 0.999 | locus YCL061C, strain MRC1 (second series), active compounds read low 0.995 | locus YDR363W, strain ESC2, active compounds read low 0.999 | locus YER002W, strain NOP16, active compounds read low 1 | locus YGR229C, strain SMI1, active compounds read low 0.994 | [2] 1.01 | locus YMR307W, strain GAS1, active compounds read low 1.01 | locus YNL128W, strain TEP1, active compounds read low 0.999 | locus YNL175C, strain NOP13, active compounds read low 1.03 | locus YNL197C, strain WHI3, active compounds read low 1.02 | locus YNL224C, strain SQS1, active compounds read low 1.02 | locus YOR083W, strain WHI5 (second series), active compounds read low 1.02 | [3] 1.02 | [4] 1

O=C(Nc1cc(C(F)(F)F)cc(C(F)(F)F)c1)C(Sc1ccccn1)c1ccccc1 (configuration not stated)
inactive: [1] 0.998 | locus YBR229C, strain ROT2, active compounds read low 0.983 | [5] 0.987 | locus YDL134C, strain PPH21, active compounds read low 0.979 | locus YDR150W, strain NUM1, active compounds read low 1 | locus YEL061C, strain CIN8, active compounds read low 0.988 | locus YGR078C, strain PAC10, active compounds read low 0.989 | [6] 0.982 | locus YHR087W, strain rtc3, active compounds read low 0.973 | locus YJR043C, strain POL32, active compounds read low 0.995 | locus YJR075W, strain HOC1, active compounds read low 1.01 | locus YLR039C, strain RIC1, active compounds read low 0.944 | locus YLR058C, strain SHM2 (second series), active compounds read low 0.978 | locus YLR085C, strain ARP6, active compounds read low 1.02 | locus YLR262C, strain YPT6, active compounds read low 0.962 | locus YML094W, strain GIM5, active compounds read low 0.953 | locus YMR219W, strain ESC1, active compounds read low 0.99 | [2] 1.03 | locus YNL153C, strain GIM3, active compounds read low 1.01 | locus YNL298W, strain CLA4 (second series), active compounds read low 1.01 | locus YNL322C, strain KRE1, active compounds read low 0.991 | locus YNR030W, strain Alg12, active compounds read low 0.997 | locus YOL006C, strain TOP1, active compounds read low 0.997 | [3] 1.03 | [4] 0.98 | locus YPR135W, strain CTF4, active compounds read low 0.959

O=C(Nc1ccccn1)c1cc(-c2ccccc2)c(C(F)(F)F)s1
active: [6] 0.816 | locus YLR113W, strain HOG1, active compounds read low 0.77 | locus YPL256C, strain CLN2, active compounds read low 0.806
inactive: locus YAR019C, strain CDC15, active compounds read low 0.954 | locus YBL105C, strain PKC1, active compounds read low 0.94 | locus YBR135W, strain CKS1, active compounds read low 0.947 | locus YBR136W, strain MEC1, active compounds read low 0.953 | locus YBR160W, strain CDC28, active compounds read low 0.939 | locus YDL017W, strain CDC7, active compounds read low 0.945 | locus YDL028C, strain MPS1, active compounds read low 0.95 | [5] 0.944 | locus YDL108W, strain KIN28, active compounds read low 0.962 | locus YDL132W, strain cdc53, active compounds read low 0.942 | locus YDL214C, strain PRR2, active compounds read low 0.897 | locus YDR052C, strain DBF4, active compounds read low 0.955 | locus YDR054C, strain cdc34, active compounds read low 0.947 | locus YDR226W, strain ADK1, active compounds read low 0.965 | locus YDR477W, strain SNF1, active compounds read low 0.969 | locus YER123W, strain YCK3, active compounds read low 0.967 | locus YER133W, strain GLC7, active compounds read low 0.961 | locus YFL009W, strain cdc4, active compounds read low 0.955 | locus YFL029C, strain CAK1, active compounds read low 0.939 | locus YFR003C, strain YPI1, active compounds read low 0.95 | locus YFR019W, strain FAB1, active compounds read low 0.953 | locus YFR028C, strain CDC14, active compounds read low 0.959 | locus YGR040W, strain KSS1, active compounds read low 0.96 | locus YGR052W, strain FMP48, active compounds read low 0.971 | locus YGR092W, strain DBF2, active compounds read low 0.902 | locus YHR079C, strain IRE1, active compounds read low 0.877 | locus YHR082C, strain KSP1, active compounds read low 0.918 | locus YHR205W, strain SCH9, active compounds read low 0.836 | locus YIL147C, strain SLN1, active compounds read low 0.949 | locus YJL095W, strain BCK1, active compounds read low 0.916 | locus YJL128C, strain PBS2, active compounds read low 0.909 | locus YJL157C, strain FAR1, active compounds read low 0.948 | locus YJR016C, strain ILV3, active compounds read low 0.951 | locus YJR066W, strain TOR1 (second series), active compounds read low 1 | locus YJR066W, strain TOR1, active compounds read low 0.897 | locus YKL048C, strain ELM1, active compounds read low 0.948 | locus YKL067W, strain YNK1, active compounds read low 0.928 | locus YKL101W, strain HSL1, active compounds read low 0.929 | locus YKL193C, strain SDS22, active compounds read low 0.929 | locus YKL203C, strain TOR2, active compounds read low 1.01 | locus YLR133W, strain CKI1, active compounds read low 0.941 | locus YLR403W, strain SFP1, active compounds read low 0.97 | locus YML070W, strain DAK1, active compounds read low 0.924 | locus YMR001C, strain CDC5, active compounds read low 0.921 | locus YMR205C, strain PFK2 (second series), active compounds read low 0.934 | locus YMR277W, strain FCP1, active compounds read low 0.928 | locus YNL006W, strain LST8, active compounds read low 0.94 | locus YNL020C, strain ARK1, active compounds read low 0.931 | locus YNL161W, strain CBK1, active compounds read low 0.934 | locus YNL183C, strain NPR1, active compounds read low 0.887 | locus YNL207W, strain RIO2, active compounds read low 0.935 | locus YNL222W, strain SSU72, active compounds read low 0.941 | locus YNL307C, strain MCK1 (second series), active compounds read low 0.897 | locus YOL078W, strain AVO1, active compounds read low 0.934 | locus YOL136C, strain PFK27, active compounds read low 0.893 | locus YOR061W, strain CKA2, active compounds read low 0.95 | locus YOR119C, strain RIO1, active compounds read low 0.945 | locus YOR231W, strain MKK1, active compounds read low 0.876 | locus YOR329C, strain SCD5, active compounds read low 0.935 | locus YPL031C, strain PHO85, active compounds read low 0.954 | locus YPL153C, strain RAD53, active compounds read low 0.963 | locus YPL204W, strain HRR25, active compounds read low 0.945 | locus YPL209C, strain IPL1, active compounds read low 0.938 | locus YPR025C, strain CCL1, active compounds read low 0.942 | locus YPR106W, strain ISR1, active compounds read low 0.936 | locus YPR111W, strain DBF20, active compounds read low 0.975 | strain NNK1, active compounds read low 0.919 | strain TSCII, active compounds read low 0.938
